The values that follow come from PubChem BioAssay (EPA / NIEHS).

Active and inactive are the calls of the source. Rule for the calls: active = hit-call score of the fitted dose curve at least 0.9, where 1 is the maximum; inactive = score below 0.9.

A short description of experiment [1]: ATG_E_Box_CIS: Attagene CIS-FACTORIAL HepG2 Assay for human Enhancer Box (E-box) (AID 2282936). The following applies: HepG2 E-box cis-reporter transcription, actives raise or lower the signal. An outline of the steps:
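DMSO served as negative control and baseline for bidirectional fitting. Human hepatoma HepG2 cells, transiently transfected with cis-reporter constructs, were dosed 24 h; reporter mRNA read by RT-PCR and capillary electrophoresis.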

The nature of experiment [2]: ATG_M_61_CIS: Attagene CIS-FACTORIAL HepG2 Assay for M61 Transcription Factor (Internal Marker) (AID 2282937). The following applies: HepG2 Attagene CIS-FACTORIAL M61 internal marker reporter; actives raise or lower the signal. Put shortly:
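HepG2 cells transiently transfected with multiplexed cis-promoter reporter units reporting endogenous transcription factor activity, measured 24 h after dosing. Reporter mRNA quantified by RT-PCR and capillary electrophoresis; bidirectional fit against DMSO baseline.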

Experiment [3] is described as follows: ATG_EGR_CIS: Attagene CIS-FACTORIAL HepG2 Assay for human Early Growth Response 1 (EGR1) (AID 2282938). As to conditions: HepG2 Attagene CIS-FACTORIAL EGR reporter mRNA; actives raise or lower the signal. Put shortly:
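HepG2 cells transiently transfected with cis-element-driven multiplexed reporter units, dosed for 24 h. EGR1-element reporter mRNA quantified by RT-PCR, 6-FAM labelling, HpaI digestion and capillary electrophoresis; bidirectional fit versus DMSO.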

Experiment [4] is described as follows: ATG_M_19_CIS: Attagene CIS-FACTORIAL HepG2 Assay for M19 Transcription Factor (Internal Marker) (AID 2282939). The following applies: HepG2 Attagene CIS-FACTORIAL M19 internal marker reporter; actives raise or lower the signal. Put shortly:
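Following a 24 h exposure, RNA from transfected HepG2 cells was reverse-transcribed, PCR-amplified with reporter-specific primers, end-labelled with 6-FAM and HpaI-digested before capillary separation. Values represent gain or loss versus DMSO.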

Experiment [5] is described as follows: ATG_ERE_CIS: Attagene CIS-FACTORIAL HepG2 Assay for Estrogen Response Element (ERE) (AID 2282940). The following applies: HepG2 ERE cis-reporter, Attagene RNA transcript; actives raise or lower the signal. An outline of the steps:
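HepG2, transient cis-reporter units, 24 h exposure. RNA isolated, oligo(dT) RT, reporter-specific PCR, FAM extension, HpaI cut, CE detection. Gain/loss-of-signal vs DMSO.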

The nature of experiment [6]: ATG_Ets_CIS: Attagene CIS-FACTORIAL HepG2 Assay for human Erythroblast Transformation Specific (ETS) (AID 2282941). The following applies: HepG2 ETS cis-reporter transcription, actives raise or lower the signal. An outline of the steps: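 HepG2 cells transfected with multiple cis-regulated reporter units measuring endogenous ETS-driven transcription, 24 h after dosing. Reporter mRNA quantified by RT-PCR with capillary electrophoresis; bidirectional fit relative to DMSO.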

Experiment [7] deals with Hepatocyte nuclear factor 3-beta (Homo sapiens) (UniProt Q9Y261). In words: ATG_FoxA2_CIS: Attagene CIS-FACTORIAL HepG2 Assay for human Forkhead box A2 (FOXA2) (AID 2282942). The following applies: HepG2 cis-reporter transcription factor activity, 24 h; actives raise or lower the signal. An outline of the steps:
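HepG2 transiently transfected with a multiplexed cis-promoter reporter library read endogenous FOXA2 activity. After 24 h compound exposure, reporter mRNA was quantified by RT-PCR, HpaI digestion and capillary electrophoresis. Bidirectional fit against DMSO.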

Experiment [8] in a line: ATG_FoxO_CIS: Attagene CIS-FACTORIAL HepG2 Assay for human Forkhead box O (FoxO) (AID 2282943). As to conditions: HepG2 Attagene cis-reporter, FoxO element, mRNA; actives raise or lower the signal. An outline of the steps:
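Endogenous transcription factor activity read from multiplexed cis-promoter reporter transcripts in transiently transfected HepG2, 24 h after dosing. Reporter RNA measured via RT-PCR plus capillary electrophoresis of FAM-labeled products; gain or loss relative to DMSO.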

Experiment [9] can be described thus: ATG_GATA_CIS: Attagene CIS-FACTORIAL HepG2 Assay for human GATA Binding Protein (AID 2282944). As to conditions: HepG2 GATA cis-element reporter, Attagene multiplex mRNA; actives raise or lower the signal. Put shortly:
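DMSO serves as negative control and baseline for bidirectional fitting of reporter mRNA changes. HepG2 cells bearing transiently transfected cis-promoter reporters were exposed 24 h; transcripts detected via RT-PCR and capillary electrophoresis.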

Experiment [10] can be described thus: ATG_GLI_CIS: Attagene CIS-FACTORIAL HepG2 Assay for human Zinc Finger Protein GLI1 (AID 2282945). The following applies: HepG2, Attagene cis-factorial reporter mRNA, GLI element; actives raise or lower the signal. Put shortly: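 Bidirectional curve fits relative to DMSO, using reporter mRNA levels from RT-PCR plus capillary electrophoresis. Cells were HepG2 transiently carrying cis-regulated reporter constructs, harvested 24 h after dosing.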

The target of experiment [11] is Bile acid receptor (Homo sapiens) (UniProt Q96RI1). In words: ATG_IR1_CIS: Attagene CIS-FACTORIAL HepG2 Assay for human Nuclear Receptor Subfamily 1 Group H Member 4 (NR1H4), IR1 submotif (AID 2282946). As to conditions: IR1 reporter transcription, actives raise or lower the signal. An outline of the steps:
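Cells (human HepG2) carry transiently transfected cis-promoter reporter transcription units. Compounds are incubated 24 h, total RNA is reverse-transcribed and amplified, and labelled fragments are resolved by capillary electrophoresis. Curves use DMSO as baseline.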

A short description of experiment [12]: ATG_GRE_CIS: Attagene CIS-FACTORIAL HepG2 Assay for human Glucocorticoid Response Elements (GRE) (AID 2282947). As to conditions: HepG2 GRE cis-reporter, Attagene multiplex mRNA; actives raise or lower the signal. An outline of the steps: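 Assay uses human hepatoma HepG2 cells transfected with cis-promoter reporter units, exposed 24 h. mRNA from reporters detected by RT-PCR plus capillary electrophoresis; DMSO serves as negative control and baseline.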

Experiment [13] can be described thus: ATG_ISRE_CIS: Attagene CIS-FACTORIAL HepG2 Assay for human Interferon Regulatory Factor 1 (IRF1) binding to an Interferon-Stimulated Response Element (ISRE) (AID 2282948). As to conditions: HepG2 ISRE cis-reporter (Attagene), mRNA transcription readout; actives raise or lower the signal. Put shortly:
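Transiently transfected HepG2 cells carrying cis-element reporter units, dosed 24 hours. Reporter mRNA quantified by RT-PCR, fluorescent primer extension, HpaI digestion and capillary electrophoresis. Bidirectional fitting relative to DMSO.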

Experiment [14] can be described thus: ATG_M_32_CIS: Attagene CIS-FACTORIAL HepG2 Assay for M32 Transcription Factor (Internal Marker) (AID 2282949).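 Note: background control marker of the multiplexed CIS panel rather than a real target.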 The following applies: HepG2 Attagene cis-factorial M32 reporter, mRNA; actives raise or lower the signal. Put shortly: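 Following 24 h chemical exposure of HepG2 cells transiently expressing cis-promoter reporter constructs, reporter transcript levels were determined by RT-PCR with fluorescent labelling and capillary electrophoresis, then fitted bidirectionally against DMSO.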

A short description of experiment [15]: ATG_M_06_CIS: Attagene CIS-FACTORIAL HepG2 Assay for M06 Transcription Factor (Internal Marker) (AID 2282950). The following applies: HepG2 Attagene CIS-FACTORIAL M06 internal marker reporter; actives raise or lower the signal. An outline of the steps:
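Fluorescence-labelled RT-PCR products from cis-promoter reporter units, cut with HpaI and resolved by capillary electrophoresis, give the signal. Cells are human HepG2, dosed for 24 h. Serves as background control, fitted relative to DMSO.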

For experiment [16], the target named is Hypoxia-inducible factor 1-alpha (Homo sapiens) (UniProt Q16665). Briefly: ATG_HIF1a_CIS: Attagene CIS-FACTORIAL HepG2 Assay for human Hypoxia Inducible Factor 1 (HIF1A) (AID 2282951). The following applies: HepG2 Attagene cis-factorial HIF1a reporter transcription; actives raise or lower the signal. An outline of the steps:
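HepG2 cells transiently transfected with multiple cis-regulated reporter transcription units measure endogenous transcription factor activity. After 24 h exposure, reporter mRNA is quantified by RT-PCR with 6-FAM labelling, HpaI digestion and capillary electrophoresis. Bidirectional fitting against DMSO.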

Experiment [17] concerns the target Hepatocyte nuclear factor 6 (Homo sapiens) (UniProt Q9UBC0). In words: ATG_HNF6_CIS: Attagene CIS-FACTORIAL HepG2 Assay for human Hepatocyte Nuclear Factor 6 (HNF6) (AID 2282952). As to conditions: HepG2 Attagene cis-factorial HNF6 reporter transcription; actives raise or lower the signal. Put shortly: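 HepG2 cells transiently transfected with cis-element-driven multiple reporter transcription units, dosed 24 h; reporter mRNA quantified by RT-PCR, FAM primer extension, HpaI digestion and capillary electrophoresis; bidirectional fit versus DMSO baseline.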

Experiment [18] in a line: ATG_MRE_CIS: Attagene CIS-FACTORIAL HepG2 Assay for human Metal Responsive Element (MRE) (AID 2282954). As to conditions: HepG2 MRE cis-reporter transcription, Attagene multiplex; actives raise or lower the signal. Put shortly:
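After a 24 h chemical exposure, transiently transfected HepG2 cells yield RNA whose reporter sequences are amplified, FAM-labelled and sized by capillary electrophoresis. Curves are fitted bidirectionally relative to DMSO.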

The target of experiment [19] is Heat shock factor protein 1 (Homo sapiens) (UniProt Q00613). In words: ATG_HSE_CIS: Attagene CIS-FACTORIAL HepG2 Assay for human Heat Shock Transcription Factor 1 (HSE) (AID 2282953). The following applies: HepG2 HSE cis-reporter, Attagene RNA transcription; actives raise or lower the signal. An outline of the steps:
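After a 24 h incubation with test chemical, transfected HepG2 cells were harvested for RNA; reporter transcripts were measured by RT-PCR and capillary electrophoresis. Values reflect gain or loss of signal relative to DMSO.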

A short description of experiment [20]: ATG_PBREM_CIS: Attagene CIS-FACTORIAL HepG2 Assay for human Phenobarbital-responsive Enhancer Module (PBREM) (AID 2282955). As to conditions: HepG2 PBREM cis-reporter, Attagene multiplexed transcription; actives raise or lower the signal. An outline of the steps: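 HepG2 cells transiently transfected with multiple cis-regulated reporter units measure endogenous transcription factor activity; 24 h compound exposure. Reporter mRNA quantified by RT-PCR, fluorescent labelling, HpaI digestion and capillary electrophoresis; bidirectional fit versus DMSO.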

Bile acid receptor (Homo sapiens), sequence (Q96RI1 whole entry, looked up, the tested form may be a part): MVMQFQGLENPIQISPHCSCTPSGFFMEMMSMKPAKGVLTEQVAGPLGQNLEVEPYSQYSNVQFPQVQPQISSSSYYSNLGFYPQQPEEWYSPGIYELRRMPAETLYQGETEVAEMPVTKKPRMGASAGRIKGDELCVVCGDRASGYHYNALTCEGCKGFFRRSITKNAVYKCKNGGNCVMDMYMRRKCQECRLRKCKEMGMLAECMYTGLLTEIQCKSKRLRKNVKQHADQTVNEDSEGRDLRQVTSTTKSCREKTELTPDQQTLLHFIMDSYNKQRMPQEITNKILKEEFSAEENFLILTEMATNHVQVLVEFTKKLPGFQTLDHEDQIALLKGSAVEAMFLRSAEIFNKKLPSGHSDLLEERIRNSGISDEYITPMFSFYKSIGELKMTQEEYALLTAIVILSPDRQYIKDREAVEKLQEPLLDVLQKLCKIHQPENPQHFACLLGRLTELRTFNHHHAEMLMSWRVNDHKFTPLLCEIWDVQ
Hypoxia-inducible factor 1-alpha (Homo sapiens), sequence (Q16665 whole entry, looked up): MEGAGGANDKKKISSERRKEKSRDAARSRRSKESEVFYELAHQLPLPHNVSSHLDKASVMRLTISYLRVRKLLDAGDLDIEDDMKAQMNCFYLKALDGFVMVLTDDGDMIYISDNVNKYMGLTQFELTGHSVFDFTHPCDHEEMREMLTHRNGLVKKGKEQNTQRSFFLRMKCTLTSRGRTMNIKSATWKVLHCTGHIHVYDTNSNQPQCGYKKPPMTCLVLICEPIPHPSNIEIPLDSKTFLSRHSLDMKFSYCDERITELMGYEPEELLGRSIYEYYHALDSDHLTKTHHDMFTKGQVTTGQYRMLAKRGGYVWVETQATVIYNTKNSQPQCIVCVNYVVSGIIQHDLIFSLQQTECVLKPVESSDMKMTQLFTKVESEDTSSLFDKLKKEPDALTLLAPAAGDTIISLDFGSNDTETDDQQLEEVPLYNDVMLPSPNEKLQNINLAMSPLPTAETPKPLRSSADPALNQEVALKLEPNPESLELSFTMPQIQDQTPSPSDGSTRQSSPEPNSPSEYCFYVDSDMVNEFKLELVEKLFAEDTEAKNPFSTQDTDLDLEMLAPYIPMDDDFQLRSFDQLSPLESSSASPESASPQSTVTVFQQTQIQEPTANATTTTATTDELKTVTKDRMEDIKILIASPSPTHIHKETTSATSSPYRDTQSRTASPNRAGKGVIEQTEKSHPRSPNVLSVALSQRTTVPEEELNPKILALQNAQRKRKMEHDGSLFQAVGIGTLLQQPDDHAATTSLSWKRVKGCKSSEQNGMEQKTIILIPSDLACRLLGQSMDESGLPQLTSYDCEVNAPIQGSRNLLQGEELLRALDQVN
Hepatocyte nuclear factor 6 (Homo sapiens), sequence (Q9UBC0 whole entry, looked up): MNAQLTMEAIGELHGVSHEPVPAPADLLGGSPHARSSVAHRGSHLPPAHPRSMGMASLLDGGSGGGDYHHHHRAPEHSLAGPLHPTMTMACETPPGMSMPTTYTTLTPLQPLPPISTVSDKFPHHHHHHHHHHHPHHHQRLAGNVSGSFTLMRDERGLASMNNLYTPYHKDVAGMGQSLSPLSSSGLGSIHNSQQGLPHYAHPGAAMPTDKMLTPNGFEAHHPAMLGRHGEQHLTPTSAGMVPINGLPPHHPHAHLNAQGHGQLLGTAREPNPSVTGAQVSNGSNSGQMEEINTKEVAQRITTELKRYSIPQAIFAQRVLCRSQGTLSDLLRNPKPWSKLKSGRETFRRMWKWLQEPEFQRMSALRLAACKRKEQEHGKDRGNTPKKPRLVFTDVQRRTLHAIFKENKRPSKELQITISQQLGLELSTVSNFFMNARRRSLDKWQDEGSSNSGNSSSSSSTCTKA
Hepatocyte nuclear factor 3-beta (Homo sapiens), sequence (Q9Y261 whole entry, looked up): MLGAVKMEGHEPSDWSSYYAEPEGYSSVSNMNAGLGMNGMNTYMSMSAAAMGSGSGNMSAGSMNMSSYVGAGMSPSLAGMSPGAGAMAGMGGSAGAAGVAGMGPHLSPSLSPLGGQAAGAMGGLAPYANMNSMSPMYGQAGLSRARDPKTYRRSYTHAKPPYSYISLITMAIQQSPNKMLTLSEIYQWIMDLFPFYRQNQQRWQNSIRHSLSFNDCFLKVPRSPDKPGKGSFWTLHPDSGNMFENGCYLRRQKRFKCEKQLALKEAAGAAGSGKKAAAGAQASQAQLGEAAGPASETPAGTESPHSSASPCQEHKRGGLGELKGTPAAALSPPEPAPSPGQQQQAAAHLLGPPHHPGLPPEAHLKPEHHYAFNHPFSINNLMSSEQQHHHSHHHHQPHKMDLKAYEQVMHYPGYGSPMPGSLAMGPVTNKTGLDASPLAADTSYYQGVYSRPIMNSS
Heat shock factor protein 1 (Homo sapiens), sequence (Q00613 whole entry, looked up): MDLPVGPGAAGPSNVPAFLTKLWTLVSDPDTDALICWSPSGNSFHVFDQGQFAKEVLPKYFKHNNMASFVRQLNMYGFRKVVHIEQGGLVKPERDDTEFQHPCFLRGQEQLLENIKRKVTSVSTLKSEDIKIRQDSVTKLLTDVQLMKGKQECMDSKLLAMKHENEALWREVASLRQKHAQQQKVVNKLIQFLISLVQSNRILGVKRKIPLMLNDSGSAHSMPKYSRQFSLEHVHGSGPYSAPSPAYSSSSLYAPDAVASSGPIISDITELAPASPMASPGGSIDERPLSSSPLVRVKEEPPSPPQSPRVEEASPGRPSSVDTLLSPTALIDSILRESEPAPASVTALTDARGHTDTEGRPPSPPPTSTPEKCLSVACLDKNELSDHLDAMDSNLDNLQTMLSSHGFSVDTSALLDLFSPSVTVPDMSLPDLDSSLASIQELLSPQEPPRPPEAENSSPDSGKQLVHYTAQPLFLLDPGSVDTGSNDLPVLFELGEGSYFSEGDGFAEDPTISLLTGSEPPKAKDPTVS

For the compound `O=[N+]([O-])c1ccc(CO)cc1`, the result in experiment [1], in experiment [2], in experiment [3], in [4], in experiment [5] and in experiment [6] was inactive. The result in experiment [7], in experiment [8], in experiment [9], in [10], in experiment [11] and in experiment [12] was inactive. Further, the result in [13], in experiment [14], in [15], in experiment [16], in experiment [17] and in experiment [18] was inactive.

For `CC(C)C(=O)C(C)C`, the result in [1], in [2], in experiment [4], in [5], in experiment [6] and in experiment [7] was inactive. Besides, the outcome in [9], in experiment [10], in experiment [11], in [12], in experiment [13] and in experiment [14] was inactive. Besides, the outcome in [15], in [16], in experiment [17], in [18] and in experiment [20] was inactive. The AC50 was 59.4 µM (active) in experiment [3], 65.6 µM (active) in experiment [8] and 68.7 µM (active) in experiment [19].

Consider `COC(F)(F)C(F)(C(F)(F)F)C(F)(F)F`, for which the result in [1], in [2], in [3], in [4], in experiment [5] and in experiment [6] was inactive. The outcome in experiment [7], in [8], in [9], in experiment [10], in experiment [11] and in experiment [12] was inactive. Besides, the compound was called inactive in [13], in experiment [14], in [15], in experiment [16], in experiment [17] and in [19]. Also, the result in experiment [18] and in experiment [20] was inactive.

Consider `CCCCCCC(O)CO` (stereo not given), for which the outcome in experiment [1], in experiment [2], in [3], in experiment [4], in experiment [5] and in experiment [6] was inactive. Moreover, the compound was classed as inactive in experiment [7], in experiment [8], in experiment [9], in experiment [10], in experiment [11] and in experiment [12]. Further, the outcome in [13], in experiment [14], in experiment [15], in experiment [16], in experiment [17] and in [18] was inactive. In addition, the outcome in [20] was inactive.

On to `O=C(O)c1cc2ccccc2nc1C(=O)O`, for which the result in [1], in experiment [2], in experiment [3], in [4], in experiment [5] and in [6] was inactive. In addition, the compound was classed as inactive in [7], in experiment [8], in experiment [9], in experiment [10], in experiment [11] and in experiment [12]. In addition, the compound was called inactive in experiment [13], in experiment [14], in experiment [15], in experiment [16], in experiment [17] and in experiment [19]. For the same compound, the compound was called inactive in experiment [18] and in experiment [20].

In the case of `C=C(C)CCO`, the outcome in [1], in experiment [2], in experiment [3], in experiment [4], in experiment [5] and in experiment [6] was inactive. Also, the call in experiment [7], in experiment [8], in experiment [9], in [10], in experiment [11] and in [12] was inactive. Also, the call in experiment [13], in experiment [14], in experiment [15], in experiment [16], in experiment [17] and in experiment [19] was inactive. Moreover, in [18], the result was inactive.

`O=C(C(Cl)Cl)N1CCOC12CCCCC2`: the result in experiment [1], in [2], in experiment [4], in experiment [5], in experiment [6] and in experiment [7] was inactive. The outcome in experiment [8], in experiment [9], in [10], in experiment [12], in [13] and in experiment [14] was inactive. Moreover, the outcome in [15], in experiment [16], in experiment [17], in [18] and in [20] was inactive. The AC50 is 19.3 µM (active) in experiment [3] and 5.74 µM (active) in [11].

By AC50 is commonly meant the concentration giving half of the maximal activity seen.
